# Reference: PubChem BioAssay (EPA / NIEHS)
# Where “and” joins values, the source holds several entries; their conditions need not be identical. Equal values may be shown once. Inconclusive results are not listed. Some structures have more than one record in an assay (separate samples or runs), and their calls can disagree. Calls of active or inactive are those of the source. How the source made its calls: active means hit-call score of the fitted dose curve at least 0.9, where 1 is the maximum; inconclusive means response in the unintended direction; inactive means score below 0.9.
# Tests used:
# [1] = molecular target: Estrogen receptor (Homo sapiens) + Estrogen receptor beta (Homo sapiens) (UniProt P03372+Q92731); test: OT_ER_ERaERb_1440: Odyssey Thera (OT) 24-hour HEK293T Protein-Complementation Assay for Estrogen Receptor-alpha/-beta Homodimer (AID 2283356);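 further: heteromer of ER alpha and ER beta binding domains; hits raise reporter fluorescence and both agonists and antagonists give an increase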
# Chain of Estrogen receptor (Homo sapiens) + Estrogen receptor beta (Homo sapiens) (P03372 whole entry, looked up, the tested form may be a part): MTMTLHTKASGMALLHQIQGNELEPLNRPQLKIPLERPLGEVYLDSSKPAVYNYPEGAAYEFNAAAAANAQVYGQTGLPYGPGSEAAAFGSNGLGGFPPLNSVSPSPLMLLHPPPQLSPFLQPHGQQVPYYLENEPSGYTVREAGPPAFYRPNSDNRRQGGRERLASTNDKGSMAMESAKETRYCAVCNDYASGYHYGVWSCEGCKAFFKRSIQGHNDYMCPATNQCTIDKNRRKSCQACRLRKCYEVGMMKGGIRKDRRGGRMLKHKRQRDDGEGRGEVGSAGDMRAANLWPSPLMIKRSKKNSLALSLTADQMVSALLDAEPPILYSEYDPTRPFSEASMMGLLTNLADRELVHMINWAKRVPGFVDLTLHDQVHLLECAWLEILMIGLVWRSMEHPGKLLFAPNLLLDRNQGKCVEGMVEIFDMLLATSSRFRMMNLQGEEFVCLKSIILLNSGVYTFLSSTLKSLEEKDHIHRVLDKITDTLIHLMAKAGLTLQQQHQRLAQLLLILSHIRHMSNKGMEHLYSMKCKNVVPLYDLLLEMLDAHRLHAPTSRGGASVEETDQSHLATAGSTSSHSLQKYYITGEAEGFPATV
# Chain of Estrogen receptor (Homo sapiens) + Estrogen receptor beta (Homo sapiens) (Q92731 whole entry, looked up, the tested form may be a part): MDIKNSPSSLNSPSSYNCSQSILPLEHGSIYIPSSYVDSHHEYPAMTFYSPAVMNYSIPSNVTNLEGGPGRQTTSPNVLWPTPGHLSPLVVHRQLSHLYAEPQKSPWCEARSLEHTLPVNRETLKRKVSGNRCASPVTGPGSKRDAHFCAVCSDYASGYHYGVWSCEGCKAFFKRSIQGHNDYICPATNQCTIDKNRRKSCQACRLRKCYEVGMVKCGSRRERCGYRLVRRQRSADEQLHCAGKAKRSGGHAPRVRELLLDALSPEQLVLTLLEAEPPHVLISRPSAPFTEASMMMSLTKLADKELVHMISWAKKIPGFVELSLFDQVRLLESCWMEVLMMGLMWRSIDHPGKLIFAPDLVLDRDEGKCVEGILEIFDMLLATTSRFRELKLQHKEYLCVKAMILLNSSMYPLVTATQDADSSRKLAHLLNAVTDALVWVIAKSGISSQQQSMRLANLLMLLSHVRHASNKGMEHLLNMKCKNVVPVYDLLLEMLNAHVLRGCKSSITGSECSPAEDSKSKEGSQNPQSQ
# Method in brief: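 Readout: mean fluorescence intensity in nucleus (agonists) or nucleus plus cytoplasm (antagonists), read by laser scanning cytometer after 24 h compound exposure of HEK293T cells carrying ERα/ERβ LBD fragment-complementation constructs; DMSO baseline.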
# [2] = molecular target: Estrogen receptor beta (Homo sapiens) (UniProt Q92731); test: OT_ER_ERbERb_0480: Odyssey Thera (OT) 8-hour HEK293T Protein-Complementation Assay for Estrogen Receptor-beta/-beta Homodimer (AID 2283357);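 further: active means signal gain over DMSO baseline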
# Chain of Estrogen receptor beta (Homo sapiens) (Q92731 whole entry, looked up, the tested form may be a part): as above
# Method in brief: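 Readout: increase in mean fluorescence intensity (nucleus for agonists; nucleus plus cytoplasm for antagonists) relative to DMSO, from a reporter-fragment complementation of human ER-beta LBD homodimer in HEK293T cells dosed 8 hours.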
# [3] = molecular target: Androgen Receptor/SRC-1 Co-activator, AR (gene 367) (UniProt P10275); test: OT_AR_ARSRC1_0960: Odyssey Thera (OT) 16-hour HEK293T Protein-Complementation Assay for Androgen Receptor/SRC-1 Co-activator (AID 2283353);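 further: actives raise the signal above DMSO so potency reflects increased AR and SRC-1 complex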
# Chain of Androgen Receptor/SRC-1 Co-activator, AR (gene 367) (P10275 whole entry, looked up, the tested form may be a part): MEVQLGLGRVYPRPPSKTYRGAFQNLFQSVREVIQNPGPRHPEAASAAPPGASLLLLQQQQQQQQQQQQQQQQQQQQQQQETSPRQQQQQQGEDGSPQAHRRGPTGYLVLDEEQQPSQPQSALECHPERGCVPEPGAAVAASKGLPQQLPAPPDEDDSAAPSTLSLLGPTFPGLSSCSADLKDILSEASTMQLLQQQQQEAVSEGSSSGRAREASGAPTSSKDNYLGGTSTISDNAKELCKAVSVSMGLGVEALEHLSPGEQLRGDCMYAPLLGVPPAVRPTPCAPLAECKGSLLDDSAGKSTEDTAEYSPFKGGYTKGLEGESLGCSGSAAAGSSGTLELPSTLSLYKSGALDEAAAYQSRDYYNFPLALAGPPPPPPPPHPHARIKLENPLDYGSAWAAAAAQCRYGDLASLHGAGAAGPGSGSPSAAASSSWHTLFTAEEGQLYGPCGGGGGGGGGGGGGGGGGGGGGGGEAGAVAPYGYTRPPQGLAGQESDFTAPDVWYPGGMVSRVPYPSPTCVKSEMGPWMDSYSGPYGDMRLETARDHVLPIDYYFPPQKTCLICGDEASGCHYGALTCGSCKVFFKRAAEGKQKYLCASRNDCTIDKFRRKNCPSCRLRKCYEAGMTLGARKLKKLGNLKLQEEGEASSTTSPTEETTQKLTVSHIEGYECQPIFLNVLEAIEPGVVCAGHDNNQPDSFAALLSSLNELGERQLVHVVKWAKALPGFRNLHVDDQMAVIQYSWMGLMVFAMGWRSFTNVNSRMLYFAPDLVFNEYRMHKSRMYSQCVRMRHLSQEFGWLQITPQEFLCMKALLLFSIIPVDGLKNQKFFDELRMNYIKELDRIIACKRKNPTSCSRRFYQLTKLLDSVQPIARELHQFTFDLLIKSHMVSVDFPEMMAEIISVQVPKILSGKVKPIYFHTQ
# Method in brief: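 Interaction of AR with SRC-1 was followed by YFP fragment complementation in HEK293T cells after 16 h of dosing. Gain of nuclear-over-cytoplasmic 488 nm fluorescence against DMSO controls defined activity.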
# [4] = molecular target: Androgen Receptor/SRC-1 Co-activator, AR (gene 367) (UniProt P10275); test: OT_AR_ARSRC1_0480: Odyssey Thera (OT) 8-hour HEK293T Protein-Complementation Assay for Androgen Receptor/SRC-1 Co-activator (AID 2283354);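 further: hits raise the complementation signal above DMSO so AC50 marks enhancers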
# Method in brief: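 HEK293T cells stably expressing AR and SRC-1 fused to split Venus YFP fragments via (Gly4Ser)2 linkers were read 8 h after compound dosing. Complementation was imaged at 488 and 635nm, and nuclear/cytoplasmic fluorescence ratio (488nm) was taken over ≥400 cells; gain-of-signal versus DMSO.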
# [5] = molecular target: human Peroxisome Proliferator-activated Receptor alpha (PPARa), PPARA (gene 5465) (UniProt Q07869); test: NVS_NR_hPPARa: NovaScreen (NVS) Nuclear Receptor Binding Assay for human Peroxisome Proliferator-activated Receptor alpha (PPARa) (AID 2283359);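 further: activity means loss of TR-FRET signal versus DMSO baseline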
# Chain of human Peroxisome Proliferator-activated Receptor alpha (PPARa), PPARA (gene 5465) (Q07869 whole entry, looked up): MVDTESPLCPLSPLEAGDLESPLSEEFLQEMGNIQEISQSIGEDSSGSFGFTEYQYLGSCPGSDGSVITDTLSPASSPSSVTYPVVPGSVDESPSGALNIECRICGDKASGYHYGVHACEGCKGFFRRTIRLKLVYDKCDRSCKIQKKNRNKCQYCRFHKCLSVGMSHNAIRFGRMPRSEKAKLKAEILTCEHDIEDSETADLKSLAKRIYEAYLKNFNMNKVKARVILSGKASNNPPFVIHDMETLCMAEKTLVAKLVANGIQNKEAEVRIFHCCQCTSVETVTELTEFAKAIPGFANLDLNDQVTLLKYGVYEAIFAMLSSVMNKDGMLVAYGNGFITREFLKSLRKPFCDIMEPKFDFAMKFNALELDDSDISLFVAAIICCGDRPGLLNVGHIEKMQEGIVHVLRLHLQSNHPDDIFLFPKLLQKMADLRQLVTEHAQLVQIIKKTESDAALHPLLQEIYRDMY
# Method in brief: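 Cell-free binding assay with extracted human protein, read by TR-FRET 1 h after chemical dosing. Loss of signal relative to DMSO baseline indicates binding. Primary screen used duplicate single concentration (25 uM); actives followed up in concentration series.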
# [6] = molecular target: Retinoic acid receptor alpha (Homo sapiens) (UniProt P10276); test: NVS_NR_hRAR_Antagonist: NovaScreen (NVS) Nuclear Receptor Binding Assay for human Retinoic Acid Alpha Receptor Antagonism (RAR) (AID 2283358)
# Chain of Retinoic acid receptor alpha (Homo sapiens) (P10276 whole entry, looked up): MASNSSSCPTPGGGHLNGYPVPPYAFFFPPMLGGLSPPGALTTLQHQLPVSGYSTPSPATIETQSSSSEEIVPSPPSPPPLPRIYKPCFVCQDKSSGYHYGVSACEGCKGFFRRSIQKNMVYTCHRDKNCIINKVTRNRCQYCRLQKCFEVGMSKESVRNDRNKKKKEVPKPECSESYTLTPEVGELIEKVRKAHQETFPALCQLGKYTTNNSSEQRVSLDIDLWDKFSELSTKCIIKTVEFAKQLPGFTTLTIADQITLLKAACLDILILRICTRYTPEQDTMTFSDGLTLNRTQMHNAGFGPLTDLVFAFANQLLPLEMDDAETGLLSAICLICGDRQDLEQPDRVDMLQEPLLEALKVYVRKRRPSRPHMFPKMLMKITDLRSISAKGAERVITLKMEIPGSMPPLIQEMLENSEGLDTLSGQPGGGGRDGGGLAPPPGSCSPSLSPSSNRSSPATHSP
# Method in brief: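 Cell-free TR-FRET binding assay on extracted receptor protein, run in antagonist mode; signal read 2 hours after chemical dosing. Loss of signal was fitted relative to DMSO baseline. Screened at 25 uM in duplicate, actives followed up in concentration series.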
# [7] = molecular target: PGR (gene 5241) (UniProt P06401); test: NVS_NR_hPR: NovaScreen (NVS) Nuclear Receptor Binding Assay for human Progestron Receptor (PR) (AID 2283360);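 further: active means loss of bound radioligand signal versus DMSO baseline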
# Chain of PGR (gene 5241) (P06401 whole entry, looked up): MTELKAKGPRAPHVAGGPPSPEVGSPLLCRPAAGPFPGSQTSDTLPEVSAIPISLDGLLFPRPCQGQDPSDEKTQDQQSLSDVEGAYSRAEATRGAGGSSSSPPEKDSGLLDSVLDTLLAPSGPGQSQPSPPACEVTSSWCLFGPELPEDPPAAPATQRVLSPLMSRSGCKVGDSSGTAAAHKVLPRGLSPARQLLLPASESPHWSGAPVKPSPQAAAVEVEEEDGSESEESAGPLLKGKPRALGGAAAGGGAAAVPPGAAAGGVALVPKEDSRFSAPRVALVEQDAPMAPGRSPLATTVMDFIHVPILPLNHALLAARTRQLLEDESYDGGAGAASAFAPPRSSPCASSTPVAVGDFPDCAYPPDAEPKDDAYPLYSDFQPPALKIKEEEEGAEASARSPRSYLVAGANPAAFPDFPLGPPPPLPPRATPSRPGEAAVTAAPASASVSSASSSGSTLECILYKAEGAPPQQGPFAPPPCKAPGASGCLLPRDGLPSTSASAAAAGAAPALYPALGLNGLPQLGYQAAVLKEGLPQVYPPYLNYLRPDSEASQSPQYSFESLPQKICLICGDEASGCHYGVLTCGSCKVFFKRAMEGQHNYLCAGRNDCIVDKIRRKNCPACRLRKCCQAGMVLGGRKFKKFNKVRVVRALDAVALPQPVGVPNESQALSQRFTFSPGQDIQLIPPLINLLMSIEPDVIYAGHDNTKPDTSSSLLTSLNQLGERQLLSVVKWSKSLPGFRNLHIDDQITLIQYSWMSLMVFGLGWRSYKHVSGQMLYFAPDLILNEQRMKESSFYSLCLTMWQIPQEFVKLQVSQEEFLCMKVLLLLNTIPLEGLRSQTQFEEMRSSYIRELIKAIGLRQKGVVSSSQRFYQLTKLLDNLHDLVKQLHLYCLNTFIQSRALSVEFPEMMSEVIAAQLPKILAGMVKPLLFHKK
# Method in brief: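 Cell-free radioligand binding using receptor protein extracted from T47D cells, read by scintillation counting 18 hours after dosing. Loss of signal relative to DMSO baseline indicates displacement; primary screen single concentration 25 uM in duplicate, actives followed in concentration series.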
# [8] = molecular target: human Thyroid Receptor Alpha (TRa), THRA (gene 7067) (UniProt P10827); test: NVS_NR_hTRa_Antagonist: NovaScreen (NVS) Nuclear Receptor Binding Assay for human Thyroid Receptor Alpha Antagonism (TRa) (AID 2283362);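 further: activity is loss of signal relative to DMSO baseline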
# Chain of human Thyroid Receptor Alpha (TRa), THRA (gene 7067) (P10827 whole entry, looked up): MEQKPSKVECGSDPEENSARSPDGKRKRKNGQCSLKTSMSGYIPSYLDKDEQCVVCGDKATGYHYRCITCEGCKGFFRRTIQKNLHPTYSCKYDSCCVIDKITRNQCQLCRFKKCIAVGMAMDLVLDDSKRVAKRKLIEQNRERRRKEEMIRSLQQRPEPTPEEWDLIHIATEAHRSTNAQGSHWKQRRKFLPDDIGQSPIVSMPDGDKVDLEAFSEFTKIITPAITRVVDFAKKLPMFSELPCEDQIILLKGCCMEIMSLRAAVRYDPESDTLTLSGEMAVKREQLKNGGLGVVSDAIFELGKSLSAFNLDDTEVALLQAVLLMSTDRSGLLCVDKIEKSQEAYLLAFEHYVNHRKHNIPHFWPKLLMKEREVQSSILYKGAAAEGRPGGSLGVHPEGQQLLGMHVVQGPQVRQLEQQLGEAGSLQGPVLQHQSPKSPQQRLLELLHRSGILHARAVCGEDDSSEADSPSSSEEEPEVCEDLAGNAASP
# Method in brief: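 AlphaLISA chemiluminescent immunoassay readout, taken 1 h post-dosing in a cell-free system with extracted protein. Activity was scored as signal loss against DMSO negative control, from duplicate single-concentration (25 uM) testing followed by concentration-response follow-up.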
# [9] = molecular target: Retinoic acid receptor alpha (Homo sapiens) (UniProt P10276); test: NVS_NR_hRARa_Agonist: NovaScreen (NVS) Nuclear Receptor Binding Assay for human Retinoic Acid Alpha Receptor Agonism (RAR) (AID 2283361)
# Method in brief: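 Cell-free TR-FRET binding read-out with extracted human RARα protein, read 2 h after compound addition. Gain of signal scored against DMSO baseline. Primary screen at a single 25 uM in duplicate; actives then retested in concentration series.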
smiles,measurement,setting,value
CCc1nn(C)c(C(=O)NCc2ccc(C(C)(C)C)cc2)c1Cl,outcome,[1],inactive
same,outcome,[2],inactive
Cc1cc(Cl)ccc1OCC(=O)O,outcome,[3],inactive
same,outcome,[4],inactive
COC(=O)C=C(C)OP(=O)(OC)OC,outcome,[1],inactive
N#Cc1cc(Br)c(O)c(Br)c1,outcome,[3],inactive
same,outcome,[4],inactive
same,outcome,[5],inactive
COc1nc(NC(C)C)nc(NC(C)C)n1,outcome,[1],inactive
same,outcome,[2],inactive
CCCC1COC(Cn2cncn2)(c2ccc(Cl)cc2Cl)O1 (configuration not stated),AC50,[3],34.3 µM (active)
same,outcome,[4],inactive
same,outcome,[6],inactive
same,outcome,[7],inactive
CCON=C(CC)C1=C(O)CC(c2c(C)cc(C)cc2C)CC1=O (configuration not stated),outcome,[3],inactive
same,outcome,[6],inactive
Oc1ccccc1-c1ccccc1,AC50,[1],35.7 µM (active)
same,outcome,[1],inactive
same,AC50,[2],57.5 µM (active)
same,outcome,[2],inactive
same,outcome,[5],inactive
same,outcome,[8],inactive
CC(C)Oc1cc(-n2nc(C(C)(C)C)oc2=O)c(Cl)cc1Cl,AC50,[3],31.3 µM (active)
same,outcome,[4],inactive
same,outcome,[1],inactive
same,outcome,[2],inactive
same,outcome,[7],inactive
COP(=S)(OC)Oc1nc(Cl)c(Cl)cc1Cl,outcome,[1],inactive
same,outcome,[2],inactive
same,outcome,[6],inactive
C#CCOS(=O)OC1CCCCC1Oc1ccc(C(C)(C)C)cc1 (configuration not stated),outcome,[1],inactive
same,outcome,[2],inactive
same,outcome,[8],inactive
CCOC(=O)C(Cl)Cc1cc(-n2nc(C)n(C(F)F)c2=O)c(F)cc1Cl (configuration not stated),outcome,[2],inactive
COC(=O)N(OC)c1ccccc1COc1ccn(-c2ccc(Cl)cc2)n1,outcome,[1],inactive
same,outcome,[2],inactive
C=CC1(C)OC(=O)N(c2cc(Cl)cc(Cl)c2)C1=O (configuration not stated),outcome,[1],inactive
same,outcome,[2],inactive
same,AC50,[5],37.4 µM (active)
CNC(=S)S,outcome,[1],inactive
same,outcome,[2],inactive
CC1COC(Cn2cncn2)(c2ccc(Oc3ccc(Cl)cc3)cc2Cl)O1 (configuration not stated),outcome,[1],inactive
same,outcome,[2],inactive
same,outcome,[7],inactive
CCCCC(CC)COC(=O)c1ccccc1C(=O)OCC(CC)CCCC (configuration not stated),AC50,[1],50 µM (active)
same,outcome,[2],inactive
same,outcome,[8],inactive
CCCCOC(=O)c1ccccc1C(=O)OCCCC,AC50,[1],38.4 µM (active) and 33.9 µM (active) and 39.3 µM (active)
same,AC50,[2],28.8 µM (active) and 38.1 µM (active) and 34.2 µM (active)
same,outcome,[6],inactive
same,outcome,[7],inactive
same,AC50,[8],0.111 µM (active)
CCOP(=S)(OCC)SCn1c(=O)oc2cc(Cl)ccc21,outcome,[1],inactive
same,outcome,[2],inactive
same,outcome,[7],inactive
COc1cnc(OC)n2nc(NS(=O)(=O)c3c(OCC(F)F)cccc3C(F)(F)F)nc12,outcome,[2],inactive
COC(=O)c1ccccc1C(=O)OC,outcome,[1],inactive
same,outcome,[2],inactive
same,outcome,[6],inactive
same,outcome,[7],inactive
COc1ccc(C(c2ccc(OC)cc2)C(Cl)(Cl)Cl)cc1,AC50,[1],25.8 µM (active) and 33.2 µM (active) and 22.2 µM (active)
same,AC50,[2],3.79 µM (active) and 3.62 µM (active) and 3.92 µM (active)
same,outcome,[6],inactive
same,outcome,[5],inactive
same,outcome,[8],inactive
CCNc1nc(Cl)nc(NC(C)C)n1,outcome,[1],inactive
same,outcome,[2],inactive
same,outcome,[7],inactive
same,outcome,[8],inactive
CCNc1nc(Cl)nc(NCC)n1,outcome,[1],inactive
same,outcome,[2],inactive
Fc1ccc(Oc2ccnc3cc(Cl)cc(Cl)c23)cc1,outcome,[1],inactive
same,outcome,[2],inactive
CCCN(CCC)c1c([N+](=O)[O-])cc(S(N)(=O)=O)cc1[N+](=O)[O-],outcome,[1],inactive
same,outcome,[5],inactive
same,AC50,[7],4.36 µM (active)
same,outcome,[9],inactive
same,outcome,[8],inactive
COP(N)(=O)SC (configuration not stated),outcome,[1],inactive
same,outcome,[2],inactive
same,outcome,[6],inactive
CCCCNC(=O)OCC#CI,outcome,[2],inactive
same,AC50,[5],6.55 µM (active)
same,outcome,[7],inactive
same,outcome,[8],inactive
Cc1c(F)c(F)c(COC(=O)C2C(/C=C(\Cl)C(F)(F)F)C2(C)C)c(F)c1F (configuration not stated),outcome,[1],inactive
same,outcome,[2],inactive
CNC(=O)ON=CC(C)(C)SC,outcome,[7],inactive
CCOc1cc(Oc2ccc(C(F)(F)F)cc2Cl)ccc1[N+](=O)[O-],outcome,[1],inactive
same,outcome,[2],inactive
CON(C)C(=O)Nc1ccc(Cl)c(Cl)c1,outcome,[7],inactive
CC(Oc1ccc(Cl)cc1Cl)C(=O)O (configuration not stated),outcome,[6],inactive
